Screening results deposited in PubChem BioAssay by several laboratories.
Most compounds without a hit are left out; they make up all but 3.9% or so of the library.
FBA Mtb inh – Mtb fructose-bisphosphate aldolase inhibition. P9WQA3. purified M. tuberculosis FBA, fluorescence read-out. inhibition, % at 1 µM. 2.3% of 360,000 active. AID 588726; in the data active = inhibition above about 27%;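 also: 0% = vehicle and 100% = reference inhibitor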
Target sequence (P9WQA3 whole entry, looked up): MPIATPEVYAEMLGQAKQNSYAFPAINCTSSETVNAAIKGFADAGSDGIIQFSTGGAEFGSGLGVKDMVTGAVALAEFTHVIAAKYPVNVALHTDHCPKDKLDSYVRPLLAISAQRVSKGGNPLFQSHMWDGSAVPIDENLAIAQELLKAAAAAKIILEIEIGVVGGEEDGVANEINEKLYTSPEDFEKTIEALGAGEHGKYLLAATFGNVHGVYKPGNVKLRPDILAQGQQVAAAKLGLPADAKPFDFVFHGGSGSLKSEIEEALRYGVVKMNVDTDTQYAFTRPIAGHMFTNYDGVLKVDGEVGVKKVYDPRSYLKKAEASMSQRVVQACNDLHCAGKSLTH
PrPC TRFRET – cell surface PrPC inhibition, primary TR-FRET screen | 0.43% of 370,000 active | TR-FRET read-out | inhibition, % at 13.8 µM; in the data active = inhibition above about 24%; also: 0% = median of the test wells and 100% = reference compound wells
SARS 3CLpro inh-1 – SARS-CoV 3CLpro protease inhibition | P0C6X7 | recombinant SARS-CoV 3CLpro, quenched FRET peptide cleavage | inhibition, % at 6 µM | 0.14% of 290,000 active | AID 1706; in the data active = inhibition above about 12%
BH1578 lux ind – induces V. cholerae light production without autoinducers | V. cholerae BH1578 lux reporter, luminescence, 6 h | activation, % at 18.7 µM | 0.16% of 350,000 active | AID 588436; in the data active = activation mostly above about 9.7%, no sharp cut-off
GDH-TPI inh – GDH-TPI coupled enzyme inhibition counter-screen. GDH-TPI coupled enzyme counterscreen, NADH absorbance. 1.2% of 360,000 active. inhibition, % at 4.8 µM; in the data active = inhibition above about 30%;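 also: 0% = DMSO wells and 100% = wells lacking the enzyme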
SARS 3CLpro inh-2 – confirmation of SARS coronavirus 3C-like protease inhibitors | shares compounds with SARS 3CLpro inh-1 | AID 1879 | inhibition, % at 6 µM | QFRET protease activity assay, 3CLpro | 36% of 380 active; in the data active = inhibition above about 13%
Numbers without * were called inactive.

For COc1cc(NC(=O)c2cc(Cl)nnc2Cl)cc(OC)c1OC the results were FBA Mtb inh 4, PrPC TRFRET -11, SARS 3CLpro inh-1 22*, BH1578 lux ind -1, GDH-TPI inh -2 and SARS 3CLpro inh-2 6.
For Cc1ccc(SC2=C(Sc3ccc(C)cc3)C(=O)c3ccccc3C2=O)cc1 the results were FBA Mtb inh -1, PrPC TRFRET -2, SARS 3CLpro inh-1 6, BH1578 lux ind -1, GDH-TPI inh 7 and SARS 3CLpro inh-2 5.
`O=C(CCl)N=c1sccn1Cc1ccccc1Cl` gave FBA Mtb inh -1, PrPC TRFRET 1, SARS 3CLpro inh-1 41*, BH1578 lux ind -1, GDH-TPI inh 10 and SARS 3CLpro inh-2 58*.
O=C(O)c1[nH]c2ccccc2c1C(c1cc(Br)ccc1O)c1c(C(=O)O)[nH]c2ccccc12 was read as FBA Mtb inh 5, PrPC TRFRET 3, SARS 3CLpro inh-1 14*, BH1578 lux ind 0, GDH-TPI inh 21 and SARS 3CLpro inh-2 15*.
For O=C(OC1CC2CC1[C@H]1CCCCN1C2=O)N1CCN(S(=O)(=O)c2ccccc2)CC1 (stereo partly specified) the results were PrPC TRFRET -1.
`COc1ccc(CCN2C(=O)NC(NS(=O)(=O)c3ccccc3)(C(F)(F)F)C2=O)cc1OC` (stereo unspecified) gave FBA Mtb inh -1, PrPC TRFRET 4, SARS 3CLpro inh-1 -3, BH1578 lux ind 0 and GDH-TPI inh 2.
Screening COc1cc(/C=N\NC(=O)Cn2nnc3ccccc32)cc(OC)c1OC returned FBA Mtb inh 2, PrPC TRFRET -1, SARS 3CLpro inh-1 37*, BH1578 lux ind inactive, GDH-TPI inh 8 and SARS 3CLpro inh-2 57*.
For CCOc1ccc(N(Cc2cc3ccc(C)cc3[nH]c2=O)S(=O)(=O)c2ccccc2)cc1 the results were FBA Mtb inh 3, PrPC TRFRET -6, SARS 3CLpro inh-1 13*, BH1578 lux ind -2, GDH-TPI inh 8 and SARS 3CLpro inh-2 6.
`O=C1C2C(c3ccccc3)C=CC(c3ccccc3)C2C(=O)N1c1cccnc1` (stereo unspecified) gave FBA Mtb inh 0, PrPC TRFRET -5, SARS 3CLpro inh-1 20*, BH1578 lux ind 0, GDH-TPI inh 6 and SARS 3CLpro inh-2 70*.
COc1ccccc1Cn1c(=O)oc2ccccc21 was read as FBA Mtb inh -1, PrPC TRFRET 3, BH1578 lux ind 1 and GDH-TPI inh 7.
For COC(=O)c1ccccc1NC(=O)c1ccc2c(c1)OCCCO2 the results were FBA Mtb inh 1, PrPC TRFRET -4, SARS 3CLpro inh-1 12*, BH1578 lux ind 0, GDH-TPI inh 0 and SARS 3CLpro inh-2 -2.
`Cc1oc2c(c(C)cc3oc(=O)c(CC(=O)NCC(=O)NCC(=O)O)c(C)c32)c1C` gave FBA Mtb inh 24, PrPC TRFRET -1, SARS 3CLpro inh-1 -1, BH1578 lux ind -1 and GDH-TPI inh 5.
`Cc1nn(Cc2ccc(Cl)cc2)c(C)c1NC(=O)CCCn1nc([N+](=O)[O-])c(Cl)c1C` gave FBA Mtb inh -3, PrPC TRFRET 3, SARS 3CLpro inh-1 0, BH1578 lux ind 0 and GDH-TPI inh 15.
`CCn1cc(C(=O)NC(=S)Nc2ccccc2[N+](=O)[O-])cn1` gave FBA Mtb inh 2, PrPC TRFRET -11, SARS 3CLpro inh-1 13*, BH1578 lux ind inactive, GDH-TPI inh 10 and SARS 3CLpro inh-2 -5.
`COC(=O)[C@@H](Cc1c[nH]c2ccccc12)NC(=O)c1cc(=O)[nH]c2ccccc12` gave FBA Mtb inh 3, PrPC TRFRET 2, SARS 3CLpro inh-1 14*, BH1578 lux ind 0, GDH-TPI inh 11 and SARS 3CLpro inh-2 2.
`O=C(CCl)N=c1sccn1Cc1ccc(Cl)cc1Cl` gave FBA Mtb inh -1, PrPC TRFRET -3, SARS 3CLpro inh-1 33*, BH1578 lux ind 0, GDH-TPI inh -4 and SARS 3CLpro inh-2 63*.
`N#Cc1c(-c2ccccc2)nc(SCC(=O)Nc2ccc(OC(F)(F)Cl)cc2)[nH]c1=O` gave FBA Mtb inh 4, PrPC TRFRET 18, SARS 3CLpro inh-1 16*, BH1578 lux ind -6, GDH-TPI inh 8 and SARS 3CLpro inh-2 1.
COc1cc(C2/C(=C(\O)c3ccc4c(c3)OCCO4)C(=O)C(=O)N2CCN2CCOCC2)cc(OC)c1OC (stereo unspecified) was read as FBA Mtb inh 2, PrPC TRFRET -7, SARS 3CLpro inh-1 2, BH1578 lux ind 0 and GDH-TPI inh 10.
For CCCC[n+]1c2ccccc2cc2ccccc21 the results were FBA Mtb inh 11, PrPC TRFRET -9, SARS 3CLpro inh-1 3, BH1578 lux ind -1 and GDH-TPI inh -17.
Screening CCOCCCNC(=O)C1CC(=O)N(CCc2ccc(C)cc2)C1 (stereo unspecified) returned FBA Mtb inh 1, PrPC TRFRET 0, SARS 3CLpro inh-1 -1, BH1578 lux ind 0 and GDH-TPI inh -10.
Screening NC(=O)CCn1c(C(=O)c2cccc([N+](=O)[O-])c2)c2ccccc2[n+]1[O-] returned FBA Mtb inh -1, PrPC TRFRET -18, SARS 3CLpro inh-1 26*, BH1578 lux ind inactive, GDH-TPI inh 11 and SARS 3CLpro inh-2 26*.
Screening C/C(=N\N=C(/N)SC1CC(=O)N(c2cccc(Cl)c2)C1=O)c1cccs1 (stereo unspecified) returned FBA Mtb inh -5, PrPC TRFRET 5, SARS 3CLpro inh-1 13*, BH1578 lux ind inactive, GDH-TPI inh 40* and SARS 3CLpro inh-2 2.
`O=C(Cn1nnc2ccccc21)N/N=C\c1cccs1` gave FBA Mtb inh 2, PrPC TRFRET -2, SARS 3CLpro inh-1 14*, BH1578 lux ind 5, GDH-TPI inh 4 and SARS 3CLpro inh-2 16*.
Cc1ccc(S(=O)(=O)NN2C(=O)c3ccccc3NC2c2ccccc2)cc1 (stereo unspecified) was read as FBA Mtb inh 20, PrPC TRFRET 11, SARS 3CLpro inh-1 2, BH1578 lux ind -1 and GDH-TPI inh 4.
Screening Cc1cc(=O)oc2cc(OC(C)C(=O)NCc3ccccn3)ccc12 (stereo unspecified) returned FBA Mtb inh 21, PrPC TRFRET -3, SARS 3CLpro inh-1 -4, BH1578 lux ind 3 and GDH-TPI inh 8.
For Cc1ccc(C(=O)CSc2nc(C(C)C)nc3ccccc23)cc1 the results were FBA Mtb inh 1, PrPC TRFRET 8, SARS 3CLpro inh-1 0, BH1578 lux ind 0 and GDH-TPI inh -4.
Screening CN(CC(=O)Nc1ccc(F)c(F)c1F)C(=O)c1nn(Cc2ccccc2)c(=O)c2ccccc12 returned FBA Mtb inh -1, PrPC TRFRET -3, BH1578 lux ind -4 and GDH-TPI inh -1.
`Nc1c(C(O)(C(F)(F)F)C(F)(F)F)cc(C(O)(C(F)(F)F)C(F)(F)F)c2ccccc12` gave FBA Mtb inh 0, SARS 3CLpro inh-1 14*, BH1578 lux ind -1, GDH-TPI inh 12 and SARS 3CLpro inh-2 12.
